For 5 molecules, composite z-score and z-score results are on record in PubChem BioAssay.

SMILES strings stand for the structures. Activity calls are given as the source filed them. Unless noted, the rule behind the calls is not given here.

Assay [1] can be described thus: anti-His antibody binders, primary screen, artefact control for SMM control protein annotation, biochemical, small-molecule microarray, 635 nm fluorescence (AID 1128).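 Note: score merges feature fluorescence with signal-to-noise for each printed compound spot.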 The settings on record: anti-His Alexa647 antibody binding, higher = more signal.
The subject of assay [2] is Human papillomavirus type 1a E7 protein (residues 1-88). Description: HPV1a E7 small-molecule binders, primary screen, biochemical, small-molecule microarray, residues 1-88, 635 nm (AID 1129). The settings on record: small-molecule microarray binding, fluorescence 635 nm; higher = more signal.
Assay [3] has as its target Focal adhesion kinase 1 (Homo sapiens) (UniProt Q05397). The experiment in a line: small-molecule microarray binders of FAK, primary screen, biochemical, 635/667 nm fluorescence, BSA, DTT (AID 1130).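 Note: composite of spot emission at 667 nm and signal to noise over triplicate slides.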 The settings on record: PTK2 binding, 635 nm fluorescence, higher = more signal.
Assay [4] has as its system Fibrinogen (Alexa647-labelled). Description: fibrinogen binders on compound microarrays, profiling panel, artefact control for SMM control-protein annotation, biochemical, small-molecule microarray, 635/667 nm fluorescence (AID 1131).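 Note: z-score merges 667 nm fluorescence with per-spot signal-to-noise over triplicate slides.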 The settings on record: fibrinogen-A647 binding fluorescence, higher = more signal.
Assay [5] has as its target Follistatin (Homo sapiens) (UniProt P19883). Description: follistatin binders on small-molecule microarrays, primary screen, biochemical, small-molecule microarray, 635/667 nm fluorescence (AID 1132). The conditions noted are these: FST binding, 635 nm fluorescence, higher = more signal.
Assay [6] addresses Fibroblast growth factor 2 (Homo sapiens) (UniProt P09038). The experiment in a line: FGF2 binders on small-molecule microarrays, primary screen, biochemical, small-molecule microarray, 635/667 nm fluorescence (AID 1133). The conditions noted are these: small-molecule microarray binding, FGF2, fluorescence 635/667; higher = more signal.
The nature of assay [7]: mitochondrial membrane potential change in A549 cells, profiling panel, cell-based, JC-1 fluorescence, basal, 24 h, 100 nL (AID 1138).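 Note: A549 lung adenocarcinoma cells under basal conditions with no added stimulus; test concentration not given here.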 The conditions noted are these: higher = more signal.
Assay [8] concerns Lefty1. Description: Lefty1 binders on small-molecule microarrays, primary screen, biochemical, small-molecule microarray, 635/667 nm fluorescence (AID 1139). The conditions noted are these: small-molecule microarray binding, fluorescence 635/667; higher = more signal.
The test system of assay [9] is wheat germ agglutinin (Triticum aestivum), Alexa647-labelled. Description: wheat germ agglutinin binders on compound microarrays, profiling panel, artefact control for SMM control-protein annotation, biochemical, small-molecule microarray, 635/667 nm fluorescence (AID 1140).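 Note: score merges 667 nm feature emission with signal to noise over triplicate slides.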 The conditions noted are these: WGA-A647 binding, 635 nm fluorescence, higher = more signal.
Assay [10] addresses Luciferin 4-monooxygenase (Photinus pyralis) (UniProt P08659). Description: firefly luciferase enzyme inhibitors, primary screen, biochemical, luminescence, purified enzyme, 2006 set (AID 1141).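 Note: cell-free assay with purified firefly luciferase at 100 ng per well in PBS; test concentration not given here.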 The conditions noted are these: SteadyGlo luminescence, 30 min, higher = more signal, called active from +8 up or from −8 down.
Assay [11] has as its system Wnt5a (protein binding on small-molecule microarray). The experiment in a line: Wnt5a binders on small-molecule microarray, primary screen, biophysical, 635/667 nm fluorescence (AID 1142).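 Note: fluorescence read at 667 nm with signal to noise per printed feature.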 The settings on record: 635 nm fluorescence, higher = more signal.
Assay [12] can be described thus: cell viability in Huh7 cells, primary screen, cytotoxicity control for HCV replication inhibitor project, CellTiter-Glo luminescence, basal, 48 h (AID 1143).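 Note: Huh7 hepatoma cells carrying a hepatitis C replication reporter with no stimulus; test concentration not given here.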 The settings on record: Huh7 HCV replicon, higher = more signal, called active from +8 up or from −8 down.
The nature of assay [13]: P. aeruginosa biofilm formation inhibitors, primary screen, PAO1 strain, BacTiter-Glo luminescence, LB-PBS (AID 1144). The conditions noted are these: 12 h, higher = more signal.
The nature of assay [14]: CREB reporter modulators without forskolin, primary screen, cell-based, PC12, CRE-LacZ reporter, unstimulated (AID 1145). The settings on record: no forskolin, luminescence, 4.5 h, higher = more signal, called active from +8 up or from −8 down.
Assay [15] in a line: CREB reporter modulators under forskolin, primary screen, cell-based, PC12, CRE-LacZ reporter, forskolin-stimulated (AID 1146).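 Note: PC12 cells with 6xCRE LacZ reporter stimulated by forskolin 10 µM; beta-galactosidase reporter signal reflecting CREB driven transcription.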 The settings on record: luminescence, 4.5 h, higher = more signal, called active from +8 up or from −8 down.
Assay [16] deals with Streptavidin (Streptomyces avidinii) (UniProt P22629). Description: streptavidin binders on small-molecule microarray, primary screen, artefact control for SMM compound annotation, biophysical, 635/667 nm fluorescence (AID 1147).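 Note: signal reflects streptavidin binding to arrayed compounds as a control protein.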 The settings on record: streptavidin binding, higher = more signal.
Sequence of Streptavidin (Streptomyces avidinii) (P22629 whole entry, looked up): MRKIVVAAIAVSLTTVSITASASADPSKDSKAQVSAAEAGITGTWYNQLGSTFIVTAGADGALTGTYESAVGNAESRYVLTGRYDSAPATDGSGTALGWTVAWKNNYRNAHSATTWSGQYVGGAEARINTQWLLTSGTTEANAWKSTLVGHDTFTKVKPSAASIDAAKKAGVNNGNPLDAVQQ
Assay [17] can be described thus: small-molecule binders of probe aInhba, primary screen, biochemical, small-molecule microarray, 635/667 nm fluorescence (AID 1148).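 Note: score merges 667nm spot fluorescence with signal-to-noise for antibody binding to printed compounds.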 The conditions noted are these: higher = more signal.
The target of assay [18] is Torsin-1A (Homo sapiens) (UniProt O14656). The experiment in a line: torsin A binders from cell lysate, primary screen, small-molecule microarray, wild-type, 635/667 nm (AID 1149). The settings on record: COS7 hTOR1A-WT lysate, 635 nm fluorescence, higher = more signal.
Sequence of Torsin-1A (Homo sapiens) (O14656 whole entry, looked up): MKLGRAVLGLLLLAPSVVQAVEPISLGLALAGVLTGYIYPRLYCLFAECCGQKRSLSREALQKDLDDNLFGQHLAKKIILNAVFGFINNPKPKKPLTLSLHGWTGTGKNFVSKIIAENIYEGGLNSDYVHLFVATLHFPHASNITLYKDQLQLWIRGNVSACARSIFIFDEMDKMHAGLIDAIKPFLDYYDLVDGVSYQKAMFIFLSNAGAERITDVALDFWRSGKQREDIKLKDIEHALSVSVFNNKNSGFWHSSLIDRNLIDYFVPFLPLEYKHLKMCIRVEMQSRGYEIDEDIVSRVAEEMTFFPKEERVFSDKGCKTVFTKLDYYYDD
For assay [19] the target is unchanged. Description: small-molecule binders of mutant TOR1A in lysate, primary screen, cell lysate, small-molecule microarray, COS7 lysate, 635/667 nm fluorescence (AID 1150).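 Note: score pools 667 nm emission and signal to noise measuring lysate protein binding.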 The conditions noted are these: COS7 hTOR1A mutant lysate, 635 nm fluorescence, higher = more signal.
For assay [20], the system named is Sonic hedgehog protein (Shh). Description: small-molecule binders of Shh protein, primary screen, biochemical, small-molecule microarray, 635/667 nm fluorescence (AID 1151).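 Note: Shh protein binding to compounds spotted on small-molecule microarray slides; score combines spot fluorescence intensity with signal-to-noise across triplicate slides.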 The conditions noted are these: small-molecule microarray binding, 635 nm fluorescence; higher = more signal.

Sequence of Fibroblast growth factor 2 (Homo sapiens) (P09038 whole entry, looked up): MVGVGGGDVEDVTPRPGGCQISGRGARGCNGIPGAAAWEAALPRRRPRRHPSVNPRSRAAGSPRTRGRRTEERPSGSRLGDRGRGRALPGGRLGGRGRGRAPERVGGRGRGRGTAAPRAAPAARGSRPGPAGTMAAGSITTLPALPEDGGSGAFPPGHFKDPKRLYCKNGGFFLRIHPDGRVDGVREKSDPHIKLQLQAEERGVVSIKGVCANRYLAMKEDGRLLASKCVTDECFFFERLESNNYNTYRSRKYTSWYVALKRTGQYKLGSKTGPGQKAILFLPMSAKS
Sequence of Follistatin (Homo sapiens) (P19883 whole entry, looked up): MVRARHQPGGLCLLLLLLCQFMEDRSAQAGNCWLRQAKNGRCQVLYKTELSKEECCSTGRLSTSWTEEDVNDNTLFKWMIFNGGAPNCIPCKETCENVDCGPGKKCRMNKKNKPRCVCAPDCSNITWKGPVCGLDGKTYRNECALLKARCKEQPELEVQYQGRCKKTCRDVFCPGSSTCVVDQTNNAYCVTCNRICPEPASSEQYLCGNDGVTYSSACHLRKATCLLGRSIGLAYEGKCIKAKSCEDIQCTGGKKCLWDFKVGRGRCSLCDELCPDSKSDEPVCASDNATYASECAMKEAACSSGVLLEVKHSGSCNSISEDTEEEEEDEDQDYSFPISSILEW
Sequence of Focal adhesion kinase 1 (Homo sapiens) (Q05397 whole entry, looked up): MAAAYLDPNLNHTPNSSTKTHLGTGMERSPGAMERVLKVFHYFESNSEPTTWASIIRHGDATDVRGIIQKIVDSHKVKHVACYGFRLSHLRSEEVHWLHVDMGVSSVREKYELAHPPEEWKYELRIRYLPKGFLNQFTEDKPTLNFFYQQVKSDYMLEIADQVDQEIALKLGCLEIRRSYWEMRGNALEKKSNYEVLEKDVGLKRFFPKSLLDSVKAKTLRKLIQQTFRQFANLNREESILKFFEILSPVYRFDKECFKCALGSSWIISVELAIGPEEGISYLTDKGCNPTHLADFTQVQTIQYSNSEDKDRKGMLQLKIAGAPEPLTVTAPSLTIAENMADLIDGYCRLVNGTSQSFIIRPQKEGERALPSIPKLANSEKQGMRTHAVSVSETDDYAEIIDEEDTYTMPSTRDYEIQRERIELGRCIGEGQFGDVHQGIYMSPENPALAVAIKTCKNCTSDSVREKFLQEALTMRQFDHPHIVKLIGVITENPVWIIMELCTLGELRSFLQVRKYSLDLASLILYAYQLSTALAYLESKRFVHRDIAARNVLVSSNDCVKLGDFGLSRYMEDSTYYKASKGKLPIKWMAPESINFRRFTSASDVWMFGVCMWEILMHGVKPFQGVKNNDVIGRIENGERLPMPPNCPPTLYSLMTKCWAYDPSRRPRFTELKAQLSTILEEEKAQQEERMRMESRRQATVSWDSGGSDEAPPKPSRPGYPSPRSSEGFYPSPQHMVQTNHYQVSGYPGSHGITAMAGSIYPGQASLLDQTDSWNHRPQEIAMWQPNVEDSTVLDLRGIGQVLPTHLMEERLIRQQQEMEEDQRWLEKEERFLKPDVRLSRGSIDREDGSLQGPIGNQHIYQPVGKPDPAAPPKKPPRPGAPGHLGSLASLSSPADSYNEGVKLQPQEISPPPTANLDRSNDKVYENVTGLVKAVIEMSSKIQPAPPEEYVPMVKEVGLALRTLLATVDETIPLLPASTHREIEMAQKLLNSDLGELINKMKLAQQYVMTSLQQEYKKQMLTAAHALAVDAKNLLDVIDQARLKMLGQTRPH
Sequence of Luciferin 4-monooxygenase (Photinus pyralis) (P08659 whole entry, looked up): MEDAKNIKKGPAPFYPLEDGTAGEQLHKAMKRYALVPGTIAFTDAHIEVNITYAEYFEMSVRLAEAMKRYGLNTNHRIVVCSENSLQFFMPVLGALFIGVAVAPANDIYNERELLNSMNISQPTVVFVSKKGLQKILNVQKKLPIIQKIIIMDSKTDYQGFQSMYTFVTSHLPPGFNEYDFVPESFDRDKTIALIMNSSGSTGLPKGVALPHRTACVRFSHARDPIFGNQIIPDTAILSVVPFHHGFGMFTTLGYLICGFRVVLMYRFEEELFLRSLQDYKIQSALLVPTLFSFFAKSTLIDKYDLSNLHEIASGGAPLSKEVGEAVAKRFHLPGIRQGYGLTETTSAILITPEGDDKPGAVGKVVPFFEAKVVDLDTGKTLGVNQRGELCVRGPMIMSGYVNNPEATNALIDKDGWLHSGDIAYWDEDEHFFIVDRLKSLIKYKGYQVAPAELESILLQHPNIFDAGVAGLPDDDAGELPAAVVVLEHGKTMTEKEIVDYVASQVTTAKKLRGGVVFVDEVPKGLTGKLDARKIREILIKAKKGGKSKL

For `C=CCC(OC(C)=O)[C@@H]1[C@@H](N(Cc2ccc(-c3cccc(C(F)(F)F)c3)o2)C(=O)c2ccc(C)cc2)c2cc(OCCCO)ccc2N1C(=O)c1ccc2ccccc2n1` (stereo not given in full), the composite z-score in [1] is -0.614; in [2] it was -0.369; in [3] it was -0.223; in assay [4], 0.33; in assay [5], 0.839; in [6], 0.131. Also, the composite z-score is 0.727 in assay [8]; 0.717 in assay [9]; 0.0861 in assay [11]; 0.256 in [16]; -0.151 in [17]; -0.138 in [18]. For the same molecule, the composite z-score in assay [19] is 0.114; in [20] it was 0.978. Besides, the z-score in assay [7] is 0.61; in assay [10] it was -1.25 (inactive); in [12], 0.0775 (inactive); in assay [13], -0.293 (inactive); in assay [14], 0.395 (inactive); in assay [15], -0.0797 (inactive).
Take `CC(C)CNC(=O)[C@@]1(C)c2ccccc2C(=O)N(C(C)C)[C@H]1c1ccc(CO)cc1`: the composite z-score in assay [1] was -0.105; in assay [2], -1.79; in assay [3], 0.175; in assay [4], -1.07; in assay [5], -0.0856; in assay [6], -0.379. Besides, the composite z-score in assay [8] was -0.353; in assay [9], -0.148; in assay [11] it was -0.16; in assay [16] it was -1.36; in assay [17], -0.187; in assay [18] it was -0.633. For the same molecule, the composite z-score in assay [19] is -1.63; in assay [20], -0.542. Further, the z-score in assay [7] is -0.265; in assay [10], 0.691 (inactive); in assay [12], 1.09 (inactive); in assay [13], 0.15 (inactive); in [14], -0.179 (inactive); in assay [15], -0.568 (inactive).
Turning to `C=CC[C@@]1(C(=O)NCCN2CCOCC2)N=C(c2ccc(OCCCO)cc2)O[C@@H]1c1ccccc1CN=[N+]=[N-]`, the composite z-score in [1] was 2.83; in assay [2], 1.23; in [3], 0.269; in assay [4] it was 0.216; in assay [5] it was 0.898; in [6] it was -0.224. Moreover, the composite z-score in assay [8] was -0.0903; in assay [9] it was 1; in assay [11], 0.13; in assay [16], 0.349; in assay [17], -0.197; in assay [18], 0.598. Further, the values for the composite z-score in [19] and in [20] were 1.16 and -0.0578, respectively. The z-score is 0.127 in assay [7]; -3.74 (inactive) in [10]; -4.2 (inactive) in assay [12]; -0.557 (inactive) in [13]; 0.526 (inactive) in [14]; -1.22 (inactive) in assay [15].
Take `O=C1OCC=C[C@H]2OC34C=CCN(c5ccc(Cl)cc5)C(=O)[C@H]3N(CCCO)C(=O)[C@@H]4[C@@H]12` (stereo not given in full): the composite z-score in assay [1] is -0.562; in [2], -0.799; in assay [3], 0.29; in assay [4], -1.02; in assay [5] it was -0.706; in assay [6], -0.708. Besides, the composite z-score is -0.672 in [8]; -0.748 in [9]; -0.329 in assay [11]; -1.47 in assay [16]; -0.15 in assay [17]; 0.626 in assay [18]. Moreover, the composite z-score in assay [19] was -2.06; in assay [20], -0.629. Moreover, the z-score in assay [7] is -0.353; in assay [10], -0.429 (inactive); in [12] it was -2.14 (inactive); in [13], -0.288 (inactive); in assay [14], 1.28 (inactive); in assay [15] it was 0.245 (inactive).
Turning to `CC(C)[Si]1(C(C)C)O[C@@H](c2ccccc2)c2cc(-c3ccc(-c4ccc(Cl)c(Cl)c4)o3)nc(CCc3ccccc3)c21`, the composite z-score in [1] is -0.203; in [2] it was -0.339; in assay [3], -0.389; in assay [4] it was -1.27; in assay [5], -2.16; in [6], -0.614. Further, the composite z-score was -1.08 in [8]; -1.58 in assay [9]; -0.306 in assay [11]; -0.549 in [16]; -0.204 in assay [17]; -0.555 in assay [18]. For the same molecule, the figures for the composite z-score in assay [19] and in assay [20] were -0.181 and -0.74, respectively. In addition, the z-score is -0.107 in assay [7]; -0.7 (inactive) in assay [10]; -1.03 (inactive) in assay [12]; 0.251 (inactive) in assay [13]; 0.367 (inactive) in assay [14]; 1.52 (inactive) in [15].
